Measured values taken from PubChem BioAssay (Tox21).
Inconclusive results are not listed. A call without a number means that no potency is given here. The source made the active and inactive calls. Unless noted, calls come from the whole dose curve.

Tests used:
[1] = Nuclear factor erythroid 2-related factor 2/antioxidant responsive element (Nrf2/ARE) small molecule agonists: qHTS cell viability counter screen in human keratinocytes (AID 1919968; active = well fitted curve in the direction sought with a large enough effect in the repeat runs; an effect the other way counts as inactive or inconclusive; note: nearly all actives have a fitted effect of over 55% in size)
Summary of the method: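 Fluorescence read-out from CellTiter-Fluor after 1 h at 37 C. Wells held HaCaT-derived ARE-luciferase reporter cells (1,500/well) treated 23 h with DMSO-dissolved compounds. Run in the same wells as the luciferase agonist read.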

[2] = Nuclear factor erythroid 2-related factor 2/antioxidant responsive element (Nrf2/ARE) small molecule agonists: luciferase reporter gene qHTS assay in human keratinocytes (AID 1919969); note: nearly all actives have a fitted effect of over 35% in size; note: potency is the fitted concentration of half-maximal effect
[3] = molecular target: Gonadotropin-releasing hormone receptor (Homo sapiens) (UniProt P30968); test: Human gonadotropin-releasing hormone receptor (GnRHR) small molecule agonists, calcium flux assay in GnRHR-HEK293 cells (AID 1920063); note: nearly all actives have a fitted effect of over 35% in size
Sequence of Gonadotropin-releasing hormone receptor (Homo sapiens) (P30968 whole entry, looked up): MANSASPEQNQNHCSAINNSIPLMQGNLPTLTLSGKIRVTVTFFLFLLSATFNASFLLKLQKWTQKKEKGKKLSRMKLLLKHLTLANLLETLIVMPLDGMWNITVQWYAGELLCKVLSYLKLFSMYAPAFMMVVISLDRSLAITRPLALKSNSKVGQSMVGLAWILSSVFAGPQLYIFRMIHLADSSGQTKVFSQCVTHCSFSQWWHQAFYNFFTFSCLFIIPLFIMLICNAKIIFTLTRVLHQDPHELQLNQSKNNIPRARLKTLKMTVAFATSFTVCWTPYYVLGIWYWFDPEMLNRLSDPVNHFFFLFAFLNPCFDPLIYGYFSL
Summary of the method: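 Calcium-dye fluorescence, Ex/Em=480/540, recorded every 1 sec over 3 min after compound addition to GnRHR-HEK293 cells. Cells had been seeded 18 hours earlier and dye-loaded for 1 hour at 37 C. Fifteen concentrations, triplicates.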

[4] = molecular target: KiSS-1 receptor (Homo sapiens) (UniProt Q969F8); test: Human kisspeptin (KISS1R) small molecule agonists, calcium flux assay in KISS1R-HEK293 cells (AID 1920064; active = well fitted curve in the direction sought with a large enough effect in the repeat runs; an effect the other way counts as inactive or inconclusive)
Sequence of KiSS-1 receptor (Homo sapiens) (Q969F8 whole entry, looked up): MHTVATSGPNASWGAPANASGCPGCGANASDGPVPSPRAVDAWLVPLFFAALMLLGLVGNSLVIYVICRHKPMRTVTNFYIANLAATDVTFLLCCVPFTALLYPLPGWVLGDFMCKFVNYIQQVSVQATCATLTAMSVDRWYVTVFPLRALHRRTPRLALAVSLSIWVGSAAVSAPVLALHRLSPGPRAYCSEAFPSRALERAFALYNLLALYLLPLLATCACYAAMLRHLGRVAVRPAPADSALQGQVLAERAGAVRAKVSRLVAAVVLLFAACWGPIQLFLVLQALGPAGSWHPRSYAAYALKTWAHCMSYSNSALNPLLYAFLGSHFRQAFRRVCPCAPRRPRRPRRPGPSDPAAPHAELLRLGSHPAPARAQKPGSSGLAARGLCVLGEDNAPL
Summary of the method: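 Calcium flux read-out: kinetic fluorescence at Ex/Em=480/540, 1 s intervals over 3 min, after pin-tool compound addition to dye-loaded KISS1R-HEK293 cells. Fifteen concentrations, triplicates.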

[5] = G protein-coupled receptor (GPCR) small molecule agonists, calcium flux assay: HEK293 wild type cell line counter screen (AID 1920065)
Summary of the method: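 Agonist mode; 18 h seeding at 37 C, 1 h dye load at 37 C; compounds pinned from DMSO, ATP as positive control; kinetic fluorescence 480/540 nm, 3 min, 1 s reads; 15 concentrations, triplicate.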

[6] = p53 small molecule agonists, cell-based qHTS assay with human liver microsomes (AID 1963577);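 note: p53 response element beta-lactamase reporter cells with liver microsomes plus NADPH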
Summary of the method: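 p53RE-bla cells; 5 h settle, 37 C/5% CO2; cpd + HLM 0.5 mg/mL + NADPH 0.5 mg/mL (final); 16 h 37 C; LiveBLAzer 2 h RT dark; fluorescence readout.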

[7] = p53 small molecule agonists, cell-based qHTS assay with rat liver microsomes (AID 1963578)
Summary of the method: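 Rat liver microsome activation: microsomes 0.5 mg/mL, NADPH 0.5 mg/mL final; p53RE-bla cells, 16 h 37 C; LiveBLAzer readout, 2 h RT dark.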

[8] = p53 small molecule agonists, cell-based qHTS assay with human liver microsomes: qHTS cell viability counter screen (AID 1963579); note: nearly all actives have a fitted effect of over 45% in size
Summary of the method: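 Luminescent CellTiter-Glo read-out, 30 min at room temperature, gauged cytotoxicity in p53RE-bla cells exposed 16 h at 37 C to DMSO-dissolved compounds with metabolic activation by human liver microsomes and NADPH, each 0.5 mg/mL final.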

[9] = p53 small molecule agonists, cell-based qHTS assay with rat liver microsomes: qHTS cell viability counter screen (AID 1963580); note: nearly all actives have a fitted effect of over 45% in size
Summary of the method: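 After the beta-lactamase ratio was read, CellTiter-Glo was added to the same wells and luminescence measured at 30 min; cells had been treated 16 h at 37 C with compounds, rat liver microsomes and NADPH (0.5 mg/mL final each).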

[10] = p53 small molecule agonists, cell-based qHTS assay: qHTS cell viability counter screen (AID 1963581); note: nearly all actives have a fitted effect of over 45% in size
Summary of the method: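 Cytotoxicity read-out: ATP-based luminescence (CellTiter-Glo, 30 min RT) measured in the same wells as the p53 reporter assay, HCT-116 p53RE-bla cells, 16 h compound exposure at 37 C.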

[11] = p53 small molecule agonists, cell-based qHTS assay (AID 1963582; active = well fitted activation curve with a large enough effect in the signal ratio in the repeat runs, not every such curve was filed as active; the % refers to the signal ratio)
Summary of the method: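 Fluorescence intensity read-out of a beta-lactamase reporter under a p53 response element. Cells were exposed to DMSO-dissolved compounds for 16 h at 37 C, then developed with FRET substrate for 2 h at RT.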

[12] = molecular target: 5-hydroxytryptamine receptor 2A (Homo sapiens) (UniProt P28223); test: 5-hydroxytryptamine receptor 2A (HTR2A) small molecule antagonists, cell-based qHTS assay (AID 1963586); note: nearly all actives have a fitted effect of over 45% in size
Sequence of 5-hydroxytryptamine receptor 2A (Homo sapiens) (P28223 whole entry, looked up): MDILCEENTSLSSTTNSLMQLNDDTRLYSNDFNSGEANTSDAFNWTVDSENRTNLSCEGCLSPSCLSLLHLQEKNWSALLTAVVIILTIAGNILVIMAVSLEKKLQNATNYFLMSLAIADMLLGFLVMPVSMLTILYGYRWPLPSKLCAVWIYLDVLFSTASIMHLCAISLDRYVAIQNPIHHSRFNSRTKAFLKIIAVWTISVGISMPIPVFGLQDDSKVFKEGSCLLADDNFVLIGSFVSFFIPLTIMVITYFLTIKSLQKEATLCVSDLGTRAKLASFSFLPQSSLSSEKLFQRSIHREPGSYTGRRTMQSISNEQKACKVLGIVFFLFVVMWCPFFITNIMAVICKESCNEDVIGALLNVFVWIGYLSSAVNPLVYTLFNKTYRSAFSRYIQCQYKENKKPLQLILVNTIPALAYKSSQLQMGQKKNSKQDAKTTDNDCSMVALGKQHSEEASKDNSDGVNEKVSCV
Summary of the method: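 CHO cells stably expressing human HTR2A were plated for 18 h at 37 C, then loaded with calcium dye for 1 h. Compounds were preincubated 5 min at room temperature before DOI (4 nM solution) was added. Kinetic fluorescence was read for 3 min.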

[13] = molecular target: 5-hydroxytryptamine receptor 2A (Homo sapiens) (UniProt P28223); test: 5-hydroxytryptamine receptor 2A (HTR2A) small molecule agonists, cell-based qHTS assay (AID 1963587); note: nearly all actives have a fitted effect of over 30% in size
Summary of the method: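 CHO cells stably expressing human HTR2A, plated 18 h, loaded with calcium dye 1 h at 37 C. Agonist mode: compounds added and intracellular calcium fluorescence recorded kinetically for 2 min at 1 sec intervals.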

[14] = molecular target: Muscarinic acetylcholine receptor M1 (Homo sapiens) (UniProt P11229); test: Cholinergic receptor muscarinic 1 (CHRM1) small molecule antagonists, cell-based qHTS assay (AID 1963588); note: nearly all actives have a fitted effect of over 40% in size; note: potency is the fitted concentration of half-maximal effect
Sequence of Muscarinic acetylcholine receptor M1 (Homo sapiens) (P11229 whole entry, looked up): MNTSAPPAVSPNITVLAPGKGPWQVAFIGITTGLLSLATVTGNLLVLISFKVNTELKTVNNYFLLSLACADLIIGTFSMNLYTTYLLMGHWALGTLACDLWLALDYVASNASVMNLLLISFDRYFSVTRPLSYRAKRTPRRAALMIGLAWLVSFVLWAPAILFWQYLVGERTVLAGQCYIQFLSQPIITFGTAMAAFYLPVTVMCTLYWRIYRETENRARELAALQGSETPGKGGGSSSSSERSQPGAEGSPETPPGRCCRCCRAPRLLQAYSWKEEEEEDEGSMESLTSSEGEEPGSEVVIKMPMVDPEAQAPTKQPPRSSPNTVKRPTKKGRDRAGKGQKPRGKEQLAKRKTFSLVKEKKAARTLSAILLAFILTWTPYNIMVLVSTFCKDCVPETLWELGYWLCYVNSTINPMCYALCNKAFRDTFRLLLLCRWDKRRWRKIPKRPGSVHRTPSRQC
Summary of the method: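 Compounds were tested at 15 concentrations in three independent runs. Dye-loaded CHRM1-CHO cells were exposed 5 min at room temperature before stimulation by acetylcholine added at 50nM. Intracellular calcium was read kinetically on FDSS for 3 min.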

[15] = molecular target: Muscarinic acetylcholine receptor M1 (Homo sapiens) (UniProt P11229); test: Cholinergic receptor muscarinic 1 (CHRM1) small molecule agonists, cell-based qHTS assay (AID 1963589); note: nearly all actives have a fitted effect of over 35% in size
Summary of the method: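 Calcium flux read-out: kinetic fluorescence at 1 sec intervals after pin-tool compound addition to dye-loaded CHRM1-CHO cells (human M1). Agonist mode; 15 concentrations tested in triplicate independent runs.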

[16] = cAMP Responsive Elements (CRE) small molecule agonists, cell-based qHTS assay (AID 1963590)
Summary of the method: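 Beta-lactamase reporter readout: LiveBLAzer B/G FRET substrate, 2 h at room temperature, added after 3 h compound treatment of CRE-bla HEK 293T cells at 37 C/5% CO2.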

[17] = cAMP Responsive Elements (CRE) small molecule antagonists, cell-based qHTS assay (AID 1963591; active = well fitted inhibition curve with a large enough effect in the signal ratio in the repeat runs, not every such curve was filed as active; the % refers to the signal ratio)
Summary of the method: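 HEK293T CRE-bla; 18 h preincubation; compound pin-transfer; NKH477 0.25 uM final, 3 h, 37 C; LiveBLAzer FRET substrate 2 h RT.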

[18] = molecular target: Beta-2 adrenergic receptor (Homo sapiens) (UniProt P07550); test: Adrenergic beta2 receptor (ADRB2) small molecule antagonists, cell-based qHTS assay (AID 1963592); note: series mostly up to about 92 µM; nearly all actives have a fitted effect of over 50% in size
Sequence of Beta-2 adrenergic receptor (Homo sapiens) (P07550 whole entry, looked up): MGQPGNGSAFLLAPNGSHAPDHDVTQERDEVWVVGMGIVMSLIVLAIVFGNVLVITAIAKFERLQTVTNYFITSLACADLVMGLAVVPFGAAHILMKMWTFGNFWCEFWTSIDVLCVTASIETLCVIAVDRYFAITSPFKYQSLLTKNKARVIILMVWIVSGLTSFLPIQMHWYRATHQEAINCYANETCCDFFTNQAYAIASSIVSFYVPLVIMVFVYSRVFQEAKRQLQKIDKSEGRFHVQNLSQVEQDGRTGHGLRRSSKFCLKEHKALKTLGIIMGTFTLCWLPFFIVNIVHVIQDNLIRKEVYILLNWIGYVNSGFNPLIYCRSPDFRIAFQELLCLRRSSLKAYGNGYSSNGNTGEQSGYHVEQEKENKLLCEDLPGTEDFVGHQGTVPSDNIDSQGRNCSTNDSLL
Summary of the method: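 Assay format: CHO-ADRB2 cells, 18-20hr seeding at 37C/5% CO2, then compound plus 1nM isoproterenol agonist mix for 0.5hr RT. Homogeneous time-resolved fluorescence cAMP detection after 1hr, expressed as 665/615 nm ratio.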

[19] = molecular target: D(2) dopamine receptor (Homo sapiens) (UniProt P14416); test: Dopamine D2 receptor (DRD2) small molecule agonists, cell-based qHTS assay (AID 1963594); note: nearly all actives have a fitted effect of over 35% in size
Sequence of D(2) dopamine receptor (Homo sapiens) (P14416 whole entry, looked up): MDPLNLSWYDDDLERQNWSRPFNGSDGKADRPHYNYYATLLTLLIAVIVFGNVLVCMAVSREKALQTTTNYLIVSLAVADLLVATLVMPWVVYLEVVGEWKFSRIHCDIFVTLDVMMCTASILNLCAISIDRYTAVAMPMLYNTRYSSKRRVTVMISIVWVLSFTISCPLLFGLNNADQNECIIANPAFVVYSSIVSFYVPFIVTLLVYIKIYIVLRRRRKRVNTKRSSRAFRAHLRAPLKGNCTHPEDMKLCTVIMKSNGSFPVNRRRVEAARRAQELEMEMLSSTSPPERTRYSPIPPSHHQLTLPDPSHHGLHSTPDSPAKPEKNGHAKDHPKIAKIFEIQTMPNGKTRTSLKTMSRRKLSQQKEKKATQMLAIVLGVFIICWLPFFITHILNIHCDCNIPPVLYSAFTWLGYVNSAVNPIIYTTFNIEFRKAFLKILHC
Summary of the method: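 HEK293 cells stably expressing human DRD2, pre-treated with PDE inhibitor Ro20-1724 (0.1 mM final) and compound 10 min at room temperature, then stimulated with NKH477 (200nM […]) for 30 min. cAMP read by HTRF (665/620 nm).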

[20] = molecular target: D(2) dopamine receptor (Homo sapiens) (UniProt P14416); test: Dopamine D2 receptor (DRD2) small molecule antagonists, cell-based qHTS assay (AID 1963595; active = well fitted inhibition curve with a large enough effect in the signal ratio in the repeat runs, with a control signal flat; the % refers to the signal ratio)
Summary of the method: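 Human DRD2 antagonist qHTS measuring cAMP by HTRF. The cells are exposed to compound for 10 min, then to NKH477 (200 nM) and quinpirole (12 nM) for 30 min at RT, with Ro20-1724 (0.1 mM) present throughout.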

SMILES	Potency [1]	Potency [2]	Potency [3]	Potency [4]	Potency [5]	Potency [6]	Potency [7]	Potency [8]	Potency [9]	Potency [10]	Potency [11]	Potency [12]	Potency [13]	Potency [14]	Potency [15]	Potency [16]	Potency [17]	Potency [18]	Potency [19]	Potency [20]
COP(=O)(O)OC	inactive	inactive	inactive	inactive	inactive	inactive	inactive	inactive	inactive	inactive	inactive	inactive	inactive	inactive	inactive	inactive	inactive	inactive	inactive	inactive
Clc1cnc(Oc2ccc(Oc3ncc(Cl)cc3Cl)cc2)c(Cl)c1	inactive	inactive	inactive	inactive	inactive	inactive	inactive	inactive	inactive	inactive	inactive	inactive	inactive	inactive	inactive	inactive	inactive	inactive	inactive	inactive
CCC(Br)(CC)C(=O)NC(N)=O	inactive	inactive	inactive	inactive	inactive	inactive	inactive	inactive	inactive	inactive	inactive	inactive	inactive	inactive	inactive	inactive	inactive	inactive	inactive	inactive
CC(Cl)C(=O)O (stereo not given)	inactive	inactive	inactive	inactive	inactive	inactive	inactive	inactive	inactive	inactive	inactive	inactive	inactive	inactive	inactive	inactive	inactive	inactive	inactive	inactive
N#CCc1ccccc1	inactive	inactive	inactive	inactive	inactive	inactive	inactive	inactive	inactive	inactive	inactive	inactive	inactive	inactive	inactive	inactive	inactive	inactive	inactive	inactive
N#CCC#N	inactive	61.1 µM (active)	inactive	inactive	inactive	inactive	inactive	inactive	inactive	inactive	inactive	inactive	inactive	inactive	inactive	inactive	inactive	inactive	inactive	inactive
NC(=O)c1cc([N+](=O)[O-])cc([N+](=O)[O-])c1	inactive	inactive	inactive	inactive	inactive	inactive	inactive	inactive	inactive	inactive	inactive	inactive	inactive	0.46 µM (active)	inactive	inactive	inactive	inactive	inactive	inactive
C=CC(=O)OC(C)(C)C	inactive	inactive	inactive	inactive	inactive	inactive	inactive	inactive	inactive	inactive	inactive	inactive	inactive	inactive	inactive	inactive	inactive	inactive	inactive	inactive
Cc1ccc(CCl)cc1	inactive	inactive	inactive	inactive	inactive	inactive	inactive	inactive	inactive	inactive	inactive	inactive	inactive	inactive	inactive	inactive	inactive	inactive	inactive	inactive
CCNc1nc(Cl)nc(NC(C)(C)C#N)n1	inactive	inactive	inactive	inactive	inactive	inactive	inactive	inactive	inactive	inactive	inactive	inactive	inactive	inactive	inactive	inactive	inactive	inactive	inactive	inactive
C=CCN(CC=C)C(=O)C(Cl)Cl	inactive	inactive	inactive	inactive	inactive	inactive	inactive	inactive	inactive	inactive	inactive	inactive	inactive	inactive	inactive	inactive	inactive	inactive	inactive	inactive
CCCCCCCCCCCOC(=O)c1ccccc1C(=O)OCCCCCCCCCCC	inactive	inactive	inactive	inactive	inactive	inactive	inactive	inactive	inactive	inactive	inactive	inactive	inactive	inactive	inactive	inactive	inactive	inactive	inactive	inactive
C[N+]1(C)CCCCC1	inactive	inactive	inactive	inactive	inactive	inactive	inactive	inactive	inactive	inactive	inactive	inactive	inactive	inactive	inactive	inactive	inactive	inactive	inactive	inactive
O=c1c2ccccc2c(=O)c2c1cc(Cl)c1[nH]c3c([nH]c12)c(Cl)cc1c(=O)c2ccccc2c(=O)c13	inactive	inactive	inactive	inactive	inactive	inactive	inactive	inactive	inactive	inactive	inactive	inactive	inactive	inactive	inactive	inactive	inactive	inactive	inactive	inactive
Cc1ccc(C(=O)Cl)cc1	inactive	inactive	inactive	inactive	inactive	inactive	inactive	inactive	inactive	inactive	inactive	inactive	inactive	inactive	inactive	inactive	inactive	inactive	inactive	inactive
